Data as given in PubChem BioAssay AID1578 (Sanford-Burnham Center for Chemical Genomics, 2009).
The whole screen tested about 290,000 compounds, of which about 3,000 (1%) were called active. Rule as the data show it: active = inhibition mostly above about 36% (no sharp cut-off); inactive = mostly below about 34%. The full list was thinned out, with actives kept by preference.

Test: NOD1 signaling inhibitors, primary screen, cell-based, luminescence, uHTS (AID 1578);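 also: HEK-293T reporter cells stimulated with the NOD1 agonist gamma-tri-DAP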
Details: NOD1-driven NF-kB luciferase reporter cells, at 4 µM, active compounds read high

inhibition, inactive:
NS(=O)(=O)c1cccc(NC(=O)CSc2nn(-c3ccccc3)c(=S)s2)c1 39.5%, CCOc1ccc(/C=C2\SC(=S)NC2=O)cc1OC -40.1%, CC(=O)NNC(=O)c1ccncc1 -26.4%, CC(C)(C)n1nnnc1C(c1ccc(C(F)(F)F)cc1)N(Cc1ccc(F)cc1)Cc1ccco1 (centres undefined) -13.2%, CC[n+]1ccccc1/C=C/c1ccc(N(C)C)cc1 40.5%, CC(NC(=O)c1cc(COc2ccc3ncccc3c2)on1)c1ccc(F)cc1 (centres undefined) 7.2%, CC(Sc1nc(N)c(NC(=O)c2ccc(Br)o2)c(=O)[nH]1)C(=O)O (centres undefined) -18.7%, COCCN(C(=O)C(=O)NC1CCCC1)C(C(=O)NC1CCCC1)c1ccccc1F (centres undefined) -25.2%, COc1ccc(NC(=O)CCC(=O)Nc2nnc(CC(C)C)s2)cc1Cl -5.8%, Clc1nc(-c2cccnc2)nc2scc(-c3ccccc3)c12 -5%, CN(C)C(=O)c1cc(F)ccc1Sc1cc(Cl)ccc1Cl -6.9%, O=S(=O)(/N=C(/NC(=S)Nc1ccccc1)c1ccccc1)c1ccc(Cl)cc1 -32.1%, Nc1nc(Nc2ccc(Cl)cc2)nc(NCCO)c1[N+](=O)[O-] 3%, CC(NS(=O)(=O)c1ccc2[nH]c(=O)c(=O)[nH]c2c1)C(=O)O (centres undefined) -25.3%, Nc1cccc(C(=O)OCC(=O)Nc2cccc3c2C(=O)c2ccccc2C3=O)c1 -3.2%, O=C(CCN1C(=O)c2ccccc2C1=O)N1CCOCC1 -25.4%, O=C1/C(=C\c2ccc3c(c2)OCO3)CCC/C1=C/c1ccc2c(c1)OCO2 -48%, O=C(CCCN1C(=O)/C(=C\c2cccs2)SC1=S)Nc1cc([N+](=O)[O-])ccc1O 26.3%, CCOC(=O)C(CC)Sc1nnc2n1C(C)(C)Cc1ccccc1-2 (centres undefined) -5.8%, O=C(Nc1nc(-c2ccc(-c3ccccc3)cc2)cs1)c1cc([N+](=O)[O-])ccc1N1CCOCC1 -31.8%, Cc1ccccc1NC(=O)COC(=O)c1cccnc1 -22.1%, Cn1c(-c2ccc(F)cc2)cnc1SCC(=O)N1CCCCC1 -31.8%, CC(C)Cn1c(N)c(C(=O)COC(=O)C2CCCCC2)c(=O)n(C)c1=O 0.4%, COc1ccc(CNc2cccc3[nH]c(C(F)(F)F)nc23)cc1 6%, COCCNC(=O)c1cc2cc3ccc(OC)cc3nc2o1 4.6%, CCCCC(=O)Nc1ncc([N+](=O)[O-])s1 -10.8%, CCc1ccc(NC(=O)C(=O)NCCN2CCN(Cc3ccc([N+](=O)[O-])cc3)CC2)cc1 12.5%, CC(C)C(=O)Nc1ccc(NC(=O)c2ccccc2Cl)nc1 -13.2%, CCOC(=O)Cn1cncc1-c1ccc([N+](=O)[O-])cc1 10.5%, Oc1cccc2ccc(/C=C/c3cccs3)nc12 -7.6%, Cc1nc2cc(NS(=O)(=O)c3cccc4cccnc34)ccc2s1 -11.7%, COc1ccc(N(CC(=O)Nc2cc([N+](=O)[O-])ccc2C)S(C)(=O)=O)cc1OC 1.1%, O=S(=O)(c1ccc(Cl)s1)N1CCN(c2ncccn2)CC1 -11.8%, CCn1nc(C)c(Br)c1Nc1ccc(Br)cc1 7.5%, CCc1ccc(NC(=O)C2CCN(S(=O)(=O)c3ccc4c(c3)NC(=O)C(C)S4)CC2)cc1 (centres undefined) 30.4%, O=C(Nc1ccccc1)C1(c2ccccc2)CC1(Cl)Cl (centres undefined) -28.2%, O=C1CSc2ccc(S(=O)(=O)CCC(=O)NC3CCCCC3)cc2N1 -26.4%, Cc1ccc2c(c1)C(=O)c1c(C(=O)O)cccc1-2 -14.6%, CCCCN(C)S(=O)(=O)c1cc2c3c(c1)CCC(=O)N3CCC2 -4.1%, Clc1ccc(-c2nc(-c3ccccn3)no2)cc1Cl -69.5%, CCCCCCCCNc1ncnc2ccccc12 54.9%, O=C(O)C1CCCN1c1ncccc1[N+](=O)[O-] (centres undefined) -20.8%, Clc1ccc(-n2nnc(-c3cccnc3)n2)cc1Cl -12.2%, N=C1SC(CC(=O)Nc2ccc([N+](=O)[O-])cc2)C(=O)N1c1ccccc1 (centres undefined) -6.5%, Cc1ccc(C)c2sc(NC(=O)CN3C(=O)CCC3=O)nc12 14.9%, COc1ccc(C2N3CC4(C)CN2CC(C)(C3)C4=O)cc1OC (centres undefined) -7.8%, COc1cc(/C=C2/SC(=O)NC2=O)ccc1OCc1ccccc1 -38.4%, O=C(CC(C(=O)O)c1ccc(Cl)cc1)c1ccccc1 (centres undefined) -13%, CCOC(=O)c1sc(NC(=O)c2cccc(S(=O)(=O)N3c4ccccc4CC3C)c2)cc1C (centres undefined) 6.7%, O=C(Nc1ccc(F)cc1)Nc1nnc(-c2ccncc2)s1 -10.7%, COc1ccccc1NC(=S)N(CCN1CCOCC1)Cc1ccccc1F -31.9%, COC(=O)CCC(=O)NNC(=O)C1CC1(c1ccccc1)c1ccccc1 (centres undefined) 0.4%, Cc1c(C(c2cccc(Br)c2)c2c(C)n(C)n(-c3ccccc3)c2=O)c(=O)n(-c2ccccc2)n1C -14%, COc1ccc(-c2cc(C(=O)NCC3CCCO3)c3cc(C(C)C)ccc3n2)cc1 (centres undefined) -1.8%, COc1ccc2sc(NC(=O)CC(C)C)nc2c1 -66.7%, COc1ccc(S(=O)(=O)N2CCC(C(=O)N[C@@H](C)C(=O)NCc3cccc(OC)c3)CC2)cc1 -4.9%, O=[N+]([O-])c1cccc(Nc2nc(Cl)nc(Cl)n2)c1 14.4%, Clc1cccc2c3c([nH]c12)CCNC3 0.5%, CC(C)CCNC(=O)c1nn(Cc2ccccc2)c(=O)c2ccccc12 -6.4%, C/C(=N/OCC(=O)NCCCCCCNC(=O)CO/N=C(/C)c1cccs1)c1cccs1 -2.7%, CC(CC(=O)c1cccs1)CC(=O)c1cccs1 -14.5%, Cc1ccc(S(=O)(=O)NC(C)(C)CSc2ncccn2)cc1 -3.5%, Cc1c(CC(=O)NCCCC(=O)O)c(=O)oc2cc3occ(-c4ccccc4)c3cc12 -6.5%, Cc1cccc(Nc2nc(NCC3CCCO3)nc(N)c2[N+](=O)[O-])c1 (centres undefined) -27.5%, CC1=CC(=C2C(=O)c3ccccc3C2=O)C=C(C)O1 -62.6%, COc1ccc(OC)c(C(=O)NC(CC(N)=O)c2ccc(NCCOc3ccccc3)c([N+](=O)[O-])c2)c1 (centres undefined) -4%, COc1ccc(NC(=O)c2ccc(-c3csc(C)n3)cc2)cc1 -5.5%, O=S(=O)(c1ccccc1)N1CCCc2ccccc21 8.6%, CSc1ccc(C(=O)C2CCCN(C(=O)c3ccc(C)nc3)C2)cc1 (centres undefined) -25.1%, Cc1ccccc1C1C(=O)c2ccccc2C1=O -39.1%, N#CC(=C1N=c2ccccc2=N1)c1c(O)[nH]c2ccccc12 20%, COc1ccc(C(=O)Nc2sc3c(c2C(=O)O)CC(C)(C)OC3)cc1 -23.2%, CCS(=O)(=O)c1ccc2c(c1)N(S(C)(=O)=O)CC(C(=O)NCc1ccccc1OC)O2 (centres undefined) 10.4%, COc1ccc(-c2cc(C3CC3)nc3sc(C#N)c(N)c23)cc1 7.9%, O=[N+]([O-])c1ccc(-c2ccc(/C=N/Nc3nc(N4CCCC4)nc(N4CCCC4)n3)o2)cc1 -26.6%, CC(=O)NC1=C(NC2CCS(=O)(=O)C2)C(=O)c2ccccc2C1=O (centres undefined) -32.3%, C[C@]12C=CC(=O)C=C1CC[C@@H]1C2C(O)C[C@@]2(C)C1CC[C@]2(O)C(=O)COC(=O)CCC(=O)NC(CC(=O)O)C(=O)O (some centres undefined) -8.1%, C=C1CCC[C@]2(C)C[C@H]3OC(=O)C(CN4CCOCC4)[C@H]3C[C@@H]12 (some centres undefined) 2.5%

inhibition, active:
O=C(Nc1cccc(Cl)c1)C1C2CCC3C(CCC21)C3(Cl)Cl (centres undefined) 73%, N#C/C(C(N)=O)=c1/ccc2c(c1)N1C3=C(CCCC3)CC3CCCCC31N=2 (centres undefined) 86.2%, CCC(CO)[n+]1c(C)cc(/C=C2\Sc3ccccc3N2Cc2ccccc2)cc1C (centres undefined) 75.9%, Cc1cccc(OCC(=O)NNC(=O)CSc2ncc(C#N)c(N)n2)c1 98.2%, CN1C2CCC1/C(=C\c1ccc(F)cc1)C(=O)/C2=C/c1ccc(F)cc1 77.7%, Cc1nc2ccccn2c1C(=O)N=Nc1c(O)n(CCC(C)C)c2ccccc12 92%, CC(C)Nc1nnc(SCC(=O)Nc2ccc3c(c2)C(=O)c2ccccc2C3=O)s1 83.7%, CC(Oc1ccc(Cl)cc1Cl)c1nc(-c2ccc(NC(=O)c3ccncc3)cc2)no1 (centres undefined) 42.3%, O=C(Nc1ccc(Cl)cc1)c1cc2c(cc1O)[nH]c1ccccc12 43.7%, COc1ccc(N=N/C(=C\O)C(=O)c2cccs2)cc1 41.3%, CCOC(=O)c1c(-c2ccc(C)o2)csc1NC(=S)NC(=O)N(C)C 97.4%, O=C(CSc1nnnn1-c1ccc2c(c1)OCCO2)Nc1nc2c(s1)CCCC2 58.5%, CN(C(=O)CCl)C1CCCc2ccccc21 (centres undefined) 55.5%, O=C(Cn1c(=O)oc2cc(S(=O)(=O)N3CCCC3)ccc21)Nc1cccc(C(F)(F)F)c1 58%, O=[N+]([O-])c1ccc(Sc2cccc[n+]2[O-])c2nonc12 106%, CN1C2=CC=CC=CC2=[N+](C)C12C([N+](=O)[O-])=CC(=[N+]([O-])[O-])C=C2[N+](=O)[O-] (centres undefined) 57.4%
